For 8 molecules, growth results are on record in PubChem BioAssay (NCI).

About 83,000 compounds went through this panel and 20% of them were active in at least one assay; those are over-represented in the sample as a whole.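 96-well plates, one dose, 48 hours. Percent growth reported; active if below 10.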 A number with no mark means an inactive call. Calls of active or inactive are those of the source.

The assay has as its system MCF7 breast. Description: NCI-60 one-dose screen, 48 h (100 = growth as untreated, 0 = no growth, -100 = all killed). The conditions noted are these: 10 µM unless noted.
`Oc1ccc(CSc2nnc(-c3ccccc3)n2-c2ccccc2)c2cccnc12`: the growth is 3.8% (active).
The same measure for `Cc1ccc(NC(=O)c2ccc(CN3CCN(C)CC3)c(C(F)(F)F)c2)cc1Oc1ccc(-c2[nH]nc3ncnc(N)c23)cc1`: 54%; for `CC(c1ccccc1)N1C(=O)/C(=C/c2csc(C#N)n2)SC1=S` (stereo not drawn): 36.6%; for `O=C(COc1ccc(C2SCC(=O)N2c2ccc(F)cc2)cc1)c1ccccc1` (stereo not drawn): 81.7%.
Turning to `COc1ccc(-c2nnc(SCc3ccc(O)c4ncccc34)o2)cc1`, the growth is 14.9%.
Turning to `O=c1[nH]c(CNc2ccc(NCc3c(-c4ccccc4)no[n+]3[O-])cc2)nc2c1cnn2-c1ccccc1`, the growth is 50.1%.
For `COc1ccc(N)cc1C(=O)Nc1cccc(-c2cc(=O)c3c(OC)c(OC)c(OC)cc3o2)c1`, the growth was 45.2%.
Regarding `CCCC(=O)NC(c1cccnc1)c1cc(C(C)=O)c2cccnc2c1O` (stereo not drawn), the growth was 18.8%.
